This is an account of results in the OligoGym collection.
Note: reference of the scale not given here.

For one test, the target named is ZNF653. Put plainly: pooled miR-30 sensor sort-seq; sequence = guide strand. Conditions: shRNA.
For ATGATGGCTGACATGTCGCTGC, the sensor-assay potency score (higher = more potent) was -0.928.

The sequence TTGTACTGCACCTCCGCAGTGT gave a sensor-assay potency score (higher = more potent) of -0.237.

As to TTCTTCCTCTTGAAGGACTTGC, the sensor-assay potency score (higher = more potent) is -0.65.

In the case of TAGCAAGCACAGGTCCTCCTTC, the sensor-assay potency score (higher = more potent) is -0.219.

Regarding TGAAGTTGTACTGCACCTCCGC, the sensor-assay potency score (higher = more potent) was -0.192.

The sequence TGACATGTCGCTGCCGTCCAGC displayed a sensor-assay potency score (higher = more potent) of -1.21.

For TTGACGTGGTTCTGGAAGCTGC, the sensor-assay potency score (higher = more potent) was -0.877.

Turning to TTCCTCTTGAAGGACTTGCCGC, the sensor-assay potency score (higher = more potent) is -0.882.

In the case of TTTGTCACTGTCAGGGTCTGAG, the sensor-assay potency score (higher = more potent) was -0.472.

The target of the next test is ZNF654. The description is as above. Conditions: shRNA.
On to TAAATATCCGGACACAACCAAG, for which the sensor-assay potency score (higher = more potent) is -1.3.

The sequence TATCTTGATCAGAACAGGCATC came in with a sensor-assay potency score (higher = more potent) of -0.711.

The sequence TTCTGAACTAAACTGTCTGTTT displayed a sensor-assay potency score (higher = more potent) of 0.135.

In turn, TTGAGCTGCAGCAATTTGCTGC gave a sensor-assay potency score (higher = more potent) of 0.117.

TGAGTCTGTCTGAACATCCCAA: the sensor-assay potency score (higher = more potent) was -0.147.

Consider TAGGATTTGAGTCTGTCTGAAC, for which the sensor-assay potency score (higher = more potent) was -1.01.

With TAAAGTTTCCTTCTTGATCTGT, the sensor-assay potency score (higher = more potent) was determined as 0.508.

The sequence TTTGCTAGTAGAAACTGGCAGA gave a sensor-assay potency score (higher = more potent) of -0.0895.

Sequence TTCTTGTGGTACAACACTGGGC gave a sensor-assay potency score (higher = more potent) of -0.302.

In turn, TTGTCGCACATTTAAATCGGTT gave a sensor-assay potency score (higher = more potent) of -1.07.

In the case of TTACACATGCAAAACTGCCTTT, the sensor-assay potency score (higher = more potent) came out at 0.225.

In the case of TTGATTTGCTAGTAGAAACTGG, the sensor-assay potency score (higher = more potent) worked out at 0.3.

Another test deals with ZNF674. Described as above. Conditions: shRNA.
Sequence TTTACTACACTCATAAATGTTC returned a sensor-assay potency score (higher = more potent) of -0.591.

In the case of TTTTACATTCTTGACCACTTTC, the sensor-assay potency score (higher = more potent) was -0.602.

With TTGACCACTTTCATCCTTCAGT, the sensor-assay potency score (higher = more potent) stood at 0.00879.

The sequence TTGATGAGAGTTGACTTCCTAC came in with a sensor-assay potency score (higher = more potent) of -0.0843.

In the case of TATCTGCTCGTCAACTTCCCAG, the sensor-assay potency score (higher = more potent) was -1.05.

TACATTCTTGACCACTTTCATC yielded a sensor-assay potency score (higher = more potent) of -1.6.

In turn, TTCTTGACCACTTTCATCCTTC yielded a sensor-assay potency score (higher = more potent) of 0.42.

Take TTCTACATATTTTACATTCTTG: the sensor-assay potency score (higher = more potent) was -0.737.

With TTTACAGAAACAAAGTCTGTGT, the sensor-assay potency score (higher = more potent) was -0.0841.

TACAGAAACAAAGTCTGTGTTG had a sensor-assay potency score (higher = more potent) of -0.525.

Sequence TTGGACATTTGTCACATACAAA yielded a sensor-assay potency score (higher = more potent) of -1.79.

As for TTTTACAGAAACAAAGTCTGTG, the sensor-assay potency score (higher = more potent) amounted to 0.624.

The next test addresses ZNF708. The test is described as above. Conditions: shRNA.
The sequence TTCTCTAACATGACATTCCTAT came in with a sensor-assay potency score (higher = more potent) of -0.111.

Sequence TTGAAAATACACTAAAAGCTTT had a sensor-assay potency score (higher = more potent) of -0.61.

Turning to TCTGATATCCACATTTTCCATA, the sensor-assay potency score (higher = more potent) was -1.12.

The sequence TTTCTTGTGATTAGTAAGGTTT showed a sensor-assay potency score (higher = more potent) of -0.453.

TTTCTAGTAAGAATTATCTTAC: the sensor-assay potency score (higher = more potent) was -0.946.

TTTGTCACACTGAACTATTTTG yielded a sensor-assay potency score (higher = more potent) of -1.74.

For the sequence TTATCTTATGTCTCTTTGCATT, the sensor-assay potency score (higher = more potent) is -1.42.
